Screens deposited in PubChem by National Center for Advancing Translational Sciences (NCATS).
An excerpt weighted towards active compounds, which were near 5.3% of everything screened.
HP1b chromo inh = blocks HP1-beta chromodomain binding to methylated histone tails. AlphaScreen HP1-beta / biotin-H3K9me3 peptide binding. hit rate 0.56% among 390,000. AID 540317. Potency, µM (series often up to 114 µM), inactives show top-dose activity change, negative = inhibition, hits mostly inhibitors; also: potency is read from the fitted curve at half-maximal effect; nearly all actives have a fitted effect of over 70% in size
Target sequence (P83916 whole entry, looked up): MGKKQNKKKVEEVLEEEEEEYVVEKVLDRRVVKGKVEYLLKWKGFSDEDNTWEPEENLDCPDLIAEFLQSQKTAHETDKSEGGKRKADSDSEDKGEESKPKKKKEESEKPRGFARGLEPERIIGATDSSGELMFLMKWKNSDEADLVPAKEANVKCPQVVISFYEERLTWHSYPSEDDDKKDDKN
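Compound inhibition of the preformed complex between 50 nM HP1-beta and 50 nM biotinylated H3K9me3 peptide was read by AlphaScreen. Buffer was PBS pH 7.4 with 0.01% Tween-20. Incubations ran 30 min at room temperature, with 10 ug/mL donor/acceptor beads.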
CtBP-E1A blk = CtBP/E1A binding inhibition | AID 651724 | AlphaScreen GST-E1A/His-CtBP binding, 1536-well; stronger effect = lower value | activity change, % (concentration not given with the values) | hit rate 0.49% among 340,000; in the data active = activity change below about -65%; inconclusive = mostly about -30% to -63%; also: % is scaled to controls: 0 for no effect and ±100 for the full control effect
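In 5 uL wells, 23 nL compound meets equimolar GST-E1A and His-CtBP (5X stock 125 nM each) for 2 h, 37 °C. Beads (5X, 50 ug/mL) then 1 h, 37 °C, dark.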
BAZ2B inh = inhibitors of human BAZ2B bromodomain; AlphaScreen BAZ2B-H3K14Ac peptide displacement; Potency, µM (doses to about 114 µM), for the others: at the highest dose activity change, negative = inhibition, most hits filed as inhibitors; hit rate 4.4% among 360,000; also: potency is read from the fitted curve at half-maximal effect; % is scaled to controls: 0 for no effect and ±100 for the full control effect; nearly all actives have a fitted effect of over 60% in size
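Inhibition is scored as reduced AlphaScreen emission. The BAZ2B/b-H3(5-23)K14Ac complex (50 nM each) in PBS pH 7.4, 0.01% Tween-20 meets compound (up to 110 uM) for 30 min at RT before bead addition.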
Six1-Eya2 inh = blocks human Six1 binding to Eya2. AlphaScreen GST-Six1/His-Eya2 binding, biochemical; stronger effect = lower value. activity change, % (no concentration beside the values). hit rate 0.56% among 360,000. AID 651725; in the data active = activity change below about -65%; inconclusive = mostly about -30% to -63%; also: % is scaled to controls: 0 for no effect and ±100 for the full control effect
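Homogeneous AlphaScreen proximity assay pairing GST-Six1 with His-tagged Eya2 (added as 5X mix: 250 nM and 500 nM) in 50 mM Tris pH 8.0, 300 mM NaCl, 1 mM TCEP. Glutathione donor and nickel acceptor beads; 1 h, 37 °C, dark.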
JMJD2A Tudor = JMJD2A Tudor domain (human) inhibition | AlphaScreen JMJD2A-Tudor / H3K4me3 peptide binding | hit rate 4.4% among 390,000 | O75164 | Potency, µM (titrated, usually from 114 µM), for inactives: top-dose activity change, negative = inhibition, most hits filed as inhibitors; also: potency is read from the fitted curve at half-maximal effect; % is scaled to controls: 0 for no effect and ±100 for the full control effect; nearly all actives have a fitted effect of over 50% in size
TDP1 inh = inhibitors of human tyrosyl-DNA phosphodiesterase TDP1 | Q9NUW8 | recombinant TDP1, AlphaScreen DNA substrate cleavage | Potency, µM (series often up to 130 µM), for inactives: top-dose activity change, negative = inhibition, usual class: inhibitors | hit rate 0.28% among 350,000; also: potency is read from the fitted curve at half-maximal effect; % is scaled to controls: 0 for no effect and ±100 for the full control effect; nearly all actives have a fitted effect of over 40% in size
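AlphaScreen read-out: signal falls as enzyme removes the 3' tyrosine-FITC from a 5'-biotinylated DNA oligo (15 nM, 5 min, RT). Enzyme was E. coli-made recombinant Tdp1 at 1 nM, exposed to compound for 15 min beforehand; beads 10 ug/ml, 10 min.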
* = called active by the depositor; ? = inconclusive; nt = no result given; [ ] = remark or other dose. Unless noted, calls follow the shape of the dose curve; as a rule, active = well fitted inhibition curve with a large enough effect; inconclusive = small, poorly fitted or top-dose-only effect; inactive = no such curve, though single readings can be large or run the other way.

SMILES | HP1b chromo inh | CtBP-E1A blk | BAZ2B inh | Six1-Eya2 inh | JMJD2A Tudor | TDP1 inh
COc1ccc(OCCOc2ccc(/C=C3\C(=N)N4N=C(C)SC4=NC3=O)cc2)cc1 | 16% | nt | ? | 0 | ? | 35µM*
CCc1ccc(S(=O)(=O)/N=C2\C=C(NS(=O)(=O)c3ccccc3)C(=O)c3ccccc32)cc1 | 14µM* | ? | 8.9µM* | -15 | 22µM* | nt
Cc1ccc(NC(=O)Nc2nnc(N3CCCCC3)s2)c(C)c1 | 34% | nt | -25% | nt | -10% | 11%
CC(C)(C)c1nnc(N/N=C/c2ccccc2)n(N)c1=O | 21% | -7 | 5% | -1 | -24% | 5%
CCOc1ccc(C=NNc2ccc(S(=O)(=O)Nc3ccccc3C(=O)O)cc2[N+](=O)[O-])cc1OC | ? | -3 | nt | -12 | 20µM* | nt
COc1cccc([C@H]2Nc3ccc(S(=O)(=O)Nc4cc(C)ccc4C)cc3[C@H]3C=CC[C@H]32)c1 | 7% | nt | -32% | nt | -34% | nt
Cc1ccc(CNC(=O)CCc2cn(Cc3ccc(C)cc3)c3ccccc23)cc1 | 33% | nt | -14% | nt | -7% | 5%
Cn1c(=S)[nH]c(=O)c2ncc(=O)[nH]c21 | 28% | 7 | -21% | 0 | 28µM* | 6%
S=c1[nH]nc(-c2cc(-c3ccccc3)n[nH]2)n1/N=C/c1cccs1 | 10% | ? | -27% | -16 | ? | 4%
O=C(NCc1ccccn1)c1ccc(/C=N/O)nc1 | 23% | ? | 45µM* | ? | 18µM* | 4%
Cc1c(N(C)C)nc2ccccc2c1N | 14µM* | -13 | 45µM* | -4 | 1µM* | -9%
O=c1c2ccccc2ncn1CCCOc1ccccc1[N+](=O)[O-] | 27% | 3 | 4% | -1 | 1% | 7%
O=C(NN=Cc1ccc(O)cc1O)c1ccccc1NS(=O)(=O)c1cccs1 | 30% | -80* | nt | ? | ? | -1%
CCn1ccc2cc(S(=O)(=O)N3CCC(C(=O)NCC(C)c4ccccc4)CC3)ccc21 (stereo unspecified) | 24%[57 µM] | nt | 4% | nt | -2% | 8%
Cn1c(=O)cc(SCC(=O)NCCC2=CCCCC2)c2ccc(Cl)cc21 | 17% | 10 | -1% | 8 | -11% | 1%
O=C(C[n+]1ccccc1)N/N=C/c1ccc(Cl)c(Cl)c1 | 10% | -17 | 50µM* | -14 | 22µM* | nt
Cc1cccc(-c2n[nH]c(=S)n2/N=C/c2cccs2)c1 | 9% | nt | -26% | -11 | 22µM* | 7%
Cc1ccc2nc(-c3cccc(Cl)c3)c(Nc3ccc4c(c3)OCO4)n2c1 | 31% | nt | nt | nt | -16% | 7%
Cc1ccc(C(=O)OCc2nc3ccsc3c(=O)[nH]2)o1 | 21% | -1 | 23% | 7 | -6% | nt
CCOc1ccc(C2C(C#N)=C(N)SC(N)=C2C#N)cc1OCC | 5% | -2 | ? | -4 | ? | 4%
COc1ccc2[nH]c(=O)c(-c3noc(-c4ccccc4)n3)cc2c1 | 43% | -12 | 50µM* | -15 | ? | -5%
CC(=O)c1ccc(NC(=O)CSc2nnc(-c3ccncc3)n2-c2ccccc2)cc1 | 58% | nt | -1% | nt | -12% | -5%
CCOC(=O)c1cc(-c2ccc(C)cc2)n(CCCC(=O)Nc2cc(C)ccc2C)c1 | 8% | nt | -5% | nt | -15% | 0%
O=[N+]([O-])c1ccc(COc2ccc(CN3CCCC3)cc2)cc1 | 29% | -14 | nt | -2 | -20% | nt
O=[N+]([O-])c1cc(Cl)cc(/C=N/Nc2nc3ccccc3s2)c1O | ? | nt | 6.3µM* | -14 | -25%[11.4 µM] | 5%
SMILES | HP1b chromo inh | CtBP-E1A blk | BAZ2B inh | Six1-Eya2 inh | JMJD2A Tudor | TDP1 inh
O=C(COC(=O)C1CCCCC1C(=O)N1CCc2ccccc21)NCc1ccco1 (stereo unspecified) | 7% | -3 | 50µM* | -14 | -6%[11.4 µM] | 0%
CC(=O)c1cccc(NC(=O)CCc2c(C)nc3nc(CN)nn3c2C)c1 | 21% | nt | 50µM* | nt | ? | 3%
CC(=O)OC[C@@]1(O)C[C@@]23CC[C@@H]4c5ccoc5CC[C@@]4(C)[C@@H]2CCC1C3 | nt | nt | nt | nt | nt | 6%
CCn1c2ccc(C)cc2c2nnc(NN)nc21 | 21% | 15 | ? | -29 | ? | 6%
COC(=O)CCC(NS(=O)(=O)OCC(Cl)(Cl)Cl)c1ccccc1 (stereo unspecified) | 42% | -1 | 16%[57.1 µM] | -2 | -25% | nt
c1ccc(-c2nc3nonc3nc2-c2ccccc2)cc1 | ? | ? | 28µM* | -26 | 40µM* | 8%
Cc1ccc(CCNC(=O)c2coc3nc4ccccc4nc23)cc1 | 29% | 9 | 0% | -2 | 40µM* | 8%
O=C1c2ccccc2C(=O)c2c1ccc(C(=O)N1CCCCC1)c2NCCO | -23% | 5 | -5% | -4 | -19% | 7%
COc1ccc(OCc2cc(/C=N\NC(=O)c3ccccc3)ccc2OC)cc1 | -4% | -4 | -1% | -10 | -14% | 4%
O=C(O)c1ccc(S(=O)(=O)/N=C2\C=C(Nc3ccccc3F)C(=O)c3ccccc32)cc1 | 40µM* | -76* | 22µM* | ? | 40µM* | 12%
N#Cc1ccccc1COC(=O)c1ccc2c(c1)OCCO2 | 78% | -2 | 31% | 0 | 35% | 89µM*
Cc1cc(SCC(=O)NCc2ccccc2Cl)nc(=O)[nH]1 | 28% | nt | -1% | nt | 0% | -3%
COc1ccc(NC(=O)CSc2n[nH]c(-c3ccco3)n2)cc1 | 56% | 7 | ? | 15 | -6% | 4%
COc1ccc(S(=O)(=O)N2CCOC2CNC(=O)C(=O)NCCCn2ccnc2)cc1OC (stereo unspecified) | 63% | 1 | 22µM* | -10 | -21% | -1%
CCOC(=O)[C@H]1[C@H]2COc3ccc(Br)cc3[C@@H]2N2C(=O)CN(Cc3ccc(Cl)cc3)C(=O)[C@@]12C | 26% | 8 | nt | 1 | -21% | 2%
COCCN=c1scc(-c2cccs2)n1/N=C/c1ccc(O)c(O)c1O | ? | nt | 35µM* | -27 | 8.9µM* | 3%
CCn1c(-c2nn(-c3ccc(C)cc3)ccc2=O)n[nH]c1=S | 30% | nt | -38% | 0 | 7.9µM* | 3%
CC(C)(C)C1CCc2c(sc(NC(=O)c3cccc(Cl)c3)c2C(=O)NCc2ccco2)C1 (stereo unspecified) | 30% | nt | 2% | nt | 7% | nt
Cc1ccccc1C(=O)N1CCN(c2ccc(NC(=O)c3cccnc3Cl)cc2)CC1 | 32% | 0 | -2% | 27 | -15% | 4%
CCOc1ccc(CNCc2c(C(=O)O)c(C)n(Cc3c(F)cccc3Cl)c2C)cc1OC | -7% | nt | -35% | nt | ? | 5%
O=C(C1CCC1)N1CCN(S(=O)(=O)c2ccc(F)cc2)CC1 | 24% | 1 | 79µM* | 0 | -10% | 0%
CC[C@H](C)[C@H](NC(=O)[C@H](CCCNC(=N)N)NC(=O)[C@@H]1CCCN1C(=O)[C@H](Cc1ccccc1)NC(=O)[C@H](Cc1cnc[nH]1)NC(=O)[C@H](CCCNC(=N)N)NC(=O)[C@@H](NC(=O)[C@H](C)NC(=O)[C@H](CCC(=O)O)NC(=O)[C@H](CC(N)=O)NC(=O)[C@@H](N)CCCCN)C(C)C)C(=O)N[C@@H](Cc1c[nH]c2ccccc12)C(=O)N[C@@H](CC(C)C)C(=O)O | nt | nt | nt | nt | nt | 8%
CCOc1ccc2c(c1)[C@@H]1C=CC[C@@H]1[C@H](c1ccccc1Cl)N2 | ? | nt | 28µM* | nt | 45µM* | nt
